SMILES strings stand for the structures. Activity calls are given as the source filed them.

These results are taken from PubChem BioAssay.

In experiment [1] the test system is Plasmodium falciparum Sir2 (PF13_0152, Sir2A). The experiment can be described thus: Plasmodium falciparum Sir2A binding compounds – biochemical, small-molecule microarray, 635 nm fluorescence, primary screen (AID 1098).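 Also: score merges spot fluorescence intensity with its signal-to-noise ratio.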 As to conditions: fluorescence 635 nm, higher = more signal.
The nature of experiment [2]: probe aDKK1 binding to arrayed compounds – biochemical, biotinylated probe, 635/667 nm fluorescence, primary screen (AID 1099).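 Also: score merges 667nm spot fluorescence with signal to noise across triplicate slides.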 Particulars: small-molecule microarray, higher = more signal.
Experiment [3] can be described thus: probe aCHRDL2 binding to arrayed compounds – biochemical, biotinylated probe, 635/667 nm fluorescence, primary screen (AID 1100). As to conditions: small-molecule microarray, higher = more signal.
Experiment [4] is described as follows: change in splice reporter luminescence, either direction, cell-based, HEK293, spliceosome inhibition project, primary screen (AID 1101).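 Also: HEK293 cells carrying a splicing-competent luciferase reporter gene; test concentration not given here.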 Particulars: HEK293 splicing luciferase reporter, 24 h, higher = more signal, called active from +8 up or from −8 down.
Experiment [5] deals with Fibroblast growth factor 10 (Homo sapiens) (UniProt O15520). Nature of the experiment: compounds binding fibroblast growth factor 10 – biochemical, small-molecule microarray, 635 nm fluorescence, primary screen (AID 1102). Particulars: FGF10 binding, fluorescence 635 nm, higher = more signal.
Experiment [6] has as its system glycogen synthase kinase-3 (GSK3A per assay name; protocol says GSK3B). Nature of the experiment: compounds binding glycogen synthase kinase-3 – biochemical, small-molecule microarray, 635 nm fluorescence, GSK3A, primary screen (AID 1103). Also: the record names both GSK3A and GSK3B. As to conditions: fluorescence 635 nm, higher = more signal.
For experiment [7], the target named is Epidermal growth factor receptor (Homo sapiens) (UniProt P00533). The experiment can be described thus: compounds binding epidermal growth factor receptor – biochemical, small-molecule microarray, 635 nm fluorescence, primary screen (AID 1104).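 Also: score merges 667 nm emission intensity with spot signal to noise over triplicate slides.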 Particulars: EGFR binding, higher = more signal.
Experiment [8] has as its target Follistatin-related protein 3 (Homo sapiens) (UniProt O95633). Nature of the experiment: compounds binding follistatin-related protein 3 – biochemical, small-molecule microarray, 635 nm fluorescence, primary screen (AID 1105).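 Also: score merges emission near 667 nm and signal to noise per printed spot across three slides.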 Particulars: FSTL3 binding, higher = more signal.
Experiment [9] addresses Dickkopf-related protein 1 (Homo sapiens) (UniProt O94907). The experiment can be described thus: small molecules binding DKK1 protein – biochemical, small-molecule microarray, 635 nm fluorescence scan, primary screen (AID 1106).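 Also: score merges emission near 667 nm with signal to noise over three replicate slides.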 As to conditions: higher = more signal.
Experiment [10] relates to Inhibin beta A chain (activin A). Nature of the experiment: small molecules binding activin A – biochemical, small-molecule microarray, 635 nm fluorescence scan, primary screen (AID 1107).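 Also: mouse activin A protein probed at 4.33 µg/mL on printed slides; score merges bound-protein fluorescence near 667 nm with spot signal-to-noise.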 Particulars: INHBA, higher = more signal.
Experiment [11] deals with Human papillomavirus type 1a protein E7 (residues 44-93). The experiment can be described thus: small molecules binding HPV E7 44-93 – biochemical, small-molecule microarray, residues 44-93, 635 nm fluorescence, primary screen (AID 1108).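 Also: E7 fragment applied at 1 µg/mL in TBST for 1 h at 4 C; score combines spot fluorescence with its signal to noise ratio.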 As to conditions: fluorescence 635 nm, higher = more signal.
Experiment [12] is described as follows: hepatitis C replication reporter changes, two-sided – Huh7 cells, luciferase reporter, HCV replication inhibitor project, primary screen (AID 1109).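 Also: huh7 hepatoma cells harbouring a luciferase neomycin HCV replicon reporter; luciferase luminescence as measure of HCV replicon replication; test concentration not given here.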 Particulars: Huh7 HCV replicon luciferase reporter, 48 h; higher = more signal. For orientation: A reporter such as luciferase makes a cellular process visible.
Experiment [13] concerns the target Left-right determination factor 2 (Homo sapiens) (UniProt O00292). The experiment can be described thus: small molecules binding LEFTY2 protein – biochemical, small-molecule microarray, 635 nm fluorescence scan, primary screen (AID 1110). Particulars: higher = more signal.
Experiment [14] has as its target Calmodulin-1 (Homo sapiens) (UniProt P0DP23). Nature of the experiment: small molecules binding calmodulin-1 with EGTA – biochemical, small-molecule microarray, Cy5-labelled CALM1, profiling panel (AID 1111).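 Also: labelled calmodulin applied in Tris saline Tween buffer holding calcium plus EGTA and DTT.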 Particulars: Cy5-CALM1 binding fluorescence, higher = more signal.
Experiment [15] shares this target. The experiment can be described thus: small molecules binding Ca-loaded calmodulin-1 – biochemical, small-molecule microarray, Cy5-labelled CALM1, plus calcium, artefact control for SMM control-protein annotation, profiling panel (AID 1112).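 Also: score merges spot fluorescence with signal to noise from triplicate slides.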 As to conditions: Cy5-CALM1 binding fluorescence, higher = more signal.
Experiment [16] in a line: probe aWnt5a binding to arrayed compounds – biochemical, biotinylated probe, 635/667 nm fluorescence, primary screen (AID 1113).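 Also: score merges 667 nm fluorescence intensity with signal-to-noise per printed feature.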 As to conditions: small-molecule microarray, higher = more signal.
Experiment [17] is described as follows: probe aShh binding to arrayed compounds – biochemical, biotinylated probe, 635/667 nm fluorescence, primary screen (AID 1114).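 Also: probe is biotin-labelled aShh protein from a stem cell growth factor screen; measures binding of labelled protein to compounds printed on the slide; score merges feature fluorescence at 667 nm with signal-to-noise.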 Particulars: small-molecule microarray, higher = more signal.
Experiment [18] can be described thus: probe aNog binding to arrayed compounds – biochemical, biotinylated probe, 635/667 nm fluorescence, primary screen (AID 1115).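 Also: probe is biotinylated aNog protein used at 0.15 µg/mL for 1 h at 4 C; z-score combines 667 nm fluorescence of each spot with its signal to noise.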 As to conditions: small-molecule microarray, higher = more signal.
Experiment [19] deals with Torsin-1A-interacting protein 1 (Homo sapiens) (UniProt Q5JTV8). Nature of the experiment: compound microarray binding of lysate hLAP1 – cell lysate, small-molecule microarray, COS7 lysate, 635/667 nm fluorescence, primary screen (AID 1116). As to conditions: 635 nm fluorescence, higher = more signal.
The target of experiment [20] is Alpha-bungarotoxin (Bungarus multicinctus) (UniProt P60615). Nature of the experiment: compounds binding labelled alpha-BTX control protein – biochemical, small-molecule microarray, Alexa647 label, 635/667 nm fluorescence, artefact control for SMM control protein annotation, profiling panel (AID 1117). Particulars: alpha-BTX-A647 binding fluorescence, higher = more signal.
Sequence of Alpha-bungarotoxin (Bungarus multicinctus) (P60615 whole entry, looked up): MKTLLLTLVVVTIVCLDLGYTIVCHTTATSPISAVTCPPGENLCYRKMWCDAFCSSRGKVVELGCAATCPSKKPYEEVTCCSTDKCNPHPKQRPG

Sequence of Torsin-1A-interacting protein 1 (Homo sapiens) (Q5JTV8 whole entry, looked up): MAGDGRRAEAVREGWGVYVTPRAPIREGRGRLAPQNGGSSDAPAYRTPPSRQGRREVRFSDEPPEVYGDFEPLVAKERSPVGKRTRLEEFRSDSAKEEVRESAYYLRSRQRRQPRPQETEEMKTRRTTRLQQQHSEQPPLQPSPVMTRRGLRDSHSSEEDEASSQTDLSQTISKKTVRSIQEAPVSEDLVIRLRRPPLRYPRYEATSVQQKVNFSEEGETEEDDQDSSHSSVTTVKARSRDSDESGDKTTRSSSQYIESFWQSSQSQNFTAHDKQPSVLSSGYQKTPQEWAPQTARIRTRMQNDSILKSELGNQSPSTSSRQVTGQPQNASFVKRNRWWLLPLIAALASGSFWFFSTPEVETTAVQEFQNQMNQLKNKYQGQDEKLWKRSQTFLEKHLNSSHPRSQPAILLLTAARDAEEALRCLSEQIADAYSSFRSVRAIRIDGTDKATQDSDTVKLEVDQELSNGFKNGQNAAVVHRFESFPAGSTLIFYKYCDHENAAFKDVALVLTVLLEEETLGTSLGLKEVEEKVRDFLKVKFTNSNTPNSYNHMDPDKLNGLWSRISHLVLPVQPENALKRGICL
Sequence of Dickkopf-related protein 1 (Homo sapiens) (O94907 whole entry, looked up): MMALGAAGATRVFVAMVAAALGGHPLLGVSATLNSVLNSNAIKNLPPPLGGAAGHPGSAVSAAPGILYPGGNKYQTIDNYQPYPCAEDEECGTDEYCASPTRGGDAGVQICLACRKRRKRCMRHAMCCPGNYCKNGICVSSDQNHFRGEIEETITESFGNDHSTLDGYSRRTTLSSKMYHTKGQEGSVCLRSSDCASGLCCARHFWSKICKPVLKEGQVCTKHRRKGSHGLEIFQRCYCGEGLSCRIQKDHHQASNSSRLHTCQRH
Sequence of Follistatin-related protein 3 (Homo sapiens) (O95633 whole entry, looked up): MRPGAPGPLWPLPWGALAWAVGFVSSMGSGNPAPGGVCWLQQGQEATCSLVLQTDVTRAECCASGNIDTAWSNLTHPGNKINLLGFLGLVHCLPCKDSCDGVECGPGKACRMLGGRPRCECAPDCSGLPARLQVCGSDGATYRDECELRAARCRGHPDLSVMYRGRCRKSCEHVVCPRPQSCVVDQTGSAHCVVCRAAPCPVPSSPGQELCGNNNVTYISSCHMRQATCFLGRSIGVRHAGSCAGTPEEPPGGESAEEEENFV
Sequence of Epidermal growth factor receptor (Homo sapiens) (P00533 whole entry, looked up): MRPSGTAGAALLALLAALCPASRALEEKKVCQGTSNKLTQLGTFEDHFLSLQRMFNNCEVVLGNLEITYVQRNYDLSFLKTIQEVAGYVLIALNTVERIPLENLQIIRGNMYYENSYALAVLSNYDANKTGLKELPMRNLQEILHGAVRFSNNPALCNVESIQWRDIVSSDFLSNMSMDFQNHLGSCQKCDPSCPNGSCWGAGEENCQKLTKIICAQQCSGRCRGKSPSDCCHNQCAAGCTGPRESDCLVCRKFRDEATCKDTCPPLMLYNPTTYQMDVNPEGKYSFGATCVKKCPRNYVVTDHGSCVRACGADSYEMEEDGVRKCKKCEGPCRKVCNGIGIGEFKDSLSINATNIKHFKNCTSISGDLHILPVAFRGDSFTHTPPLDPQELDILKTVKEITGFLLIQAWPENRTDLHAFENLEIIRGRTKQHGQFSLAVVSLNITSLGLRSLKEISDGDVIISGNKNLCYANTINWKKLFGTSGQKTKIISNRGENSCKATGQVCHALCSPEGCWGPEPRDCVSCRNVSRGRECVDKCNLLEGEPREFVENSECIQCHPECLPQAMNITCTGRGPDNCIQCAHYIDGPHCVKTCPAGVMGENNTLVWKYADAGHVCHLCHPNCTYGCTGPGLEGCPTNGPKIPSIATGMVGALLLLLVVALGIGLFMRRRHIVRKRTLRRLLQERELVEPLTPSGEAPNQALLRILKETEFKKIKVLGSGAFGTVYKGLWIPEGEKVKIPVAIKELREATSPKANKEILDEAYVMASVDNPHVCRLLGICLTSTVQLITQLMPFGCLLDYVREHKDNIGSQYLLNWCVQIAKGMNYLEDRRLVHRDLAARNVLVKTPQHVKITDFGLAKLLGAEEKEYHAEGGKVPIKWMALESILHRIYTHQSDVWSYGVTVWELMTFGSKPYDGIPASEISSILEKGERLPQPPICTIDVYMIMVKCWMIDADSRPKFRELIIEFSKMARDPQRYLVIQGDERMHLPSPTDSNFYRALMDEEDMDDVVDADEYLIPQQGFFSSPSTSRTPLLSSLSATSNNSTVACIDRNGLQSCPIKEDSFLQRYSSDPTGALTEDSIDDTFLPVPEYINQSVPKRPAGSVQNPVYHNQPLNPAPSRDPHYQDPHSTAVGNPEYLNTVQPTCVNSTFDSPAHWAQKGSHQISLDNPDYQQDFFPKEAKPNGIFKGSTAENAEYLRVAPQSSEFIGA
Sequence of Left-right determination factor 2 (Homo sapiens) (O00292 whole entry, looked up): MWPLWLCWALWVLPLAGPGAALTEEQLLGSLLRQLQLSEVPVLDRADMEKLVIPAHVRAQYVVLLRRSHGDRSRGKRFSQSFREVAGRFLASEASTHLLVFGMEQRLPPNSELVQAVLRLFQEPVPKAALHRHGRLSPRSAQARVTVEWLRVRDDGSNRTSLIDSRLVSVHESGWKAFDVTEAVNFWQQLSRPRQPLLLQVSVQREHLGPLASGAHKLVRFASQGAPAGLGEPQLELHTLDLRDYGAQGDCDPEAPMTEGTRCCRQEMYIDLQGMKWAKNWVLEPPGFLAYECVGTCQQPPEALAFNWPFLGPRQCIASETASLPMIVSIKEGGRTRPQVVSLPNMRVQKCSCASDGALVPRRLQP
Sequence of Fibroblast growth factor 10 (Homo sapiens) (O15520 whole entry, looked up): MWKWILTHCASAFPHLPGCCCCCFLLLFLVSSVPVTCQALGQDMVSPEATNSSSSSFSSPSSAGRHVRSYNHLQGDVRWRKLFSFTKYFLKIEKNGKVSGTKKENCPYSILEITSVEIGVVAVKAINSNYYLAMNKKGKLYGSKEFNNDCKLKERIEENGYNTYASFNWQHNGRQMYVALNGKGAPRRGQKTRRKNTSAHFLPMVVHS

As for `C=C(CCCC)C(=O)CC[C@H](OC(C)=O)c1ccc(CO)o1`, the composite z-score was 0.621 in experiment [1]; -0.402 in experiment [2]; -0.456 in [3]; 0.123 in [5]; 0.2 in experiment [6]; -0.567 in experiment [7]. Moreover, the composite z-score in experiment [8] is -0.139; in [9] it was -0.0639; in experiment [10], 1.24; in experiment [11], 0.478; in [13] it was -0.0361; in experiment [14], -0.933. For the same compound, the composite z-score in [15] was -1.06; in experiment [16] it was -0.0182; in experiment [17], 0.13; in [18], -0.196; in [19], 1.43; in [20], -0.28. For the same compound, the values for the z-score in experiment [4] and in experiment [12] were -1.14 (inactive) and -0.72, respectively.

Turning to `COCC1=C([C@H](O)CCc2ccccc2)[C@H](CO)[C@@H]2C(=O)N(Cc3ccccc3)C(=O)[C@@H]2C1`, the composite z-score is -0.0333 in experiment [1]; -0.253 in experiment [2]; -0.25 in experiment [3]; 0.438 in experiment [5]; 0.0321 in [6]; 0.313 in experiment [7]. The composite z-score in [8] is 0.265; in experiment [9], 0.391; in experiment [10], 0.554; in experiment [11], -0.0325; in [13], 0.435; in experiment [14], -0.519. In addition, the composite z-score in experiment [15] is -0.465; in experiment [16], -0.0194; in [17] it was -0.214; in experiment [18], -0.139; in experiment [19], 0.167; in experiment [20], 0.206. The z-score in experiment [4] was 0.212 (inactive); in experiment [12], -0.711.

Consider `C[n+]1ccc2ccc(O)cc2c1`, for which the composite z-score in experiment [1] was -0.0574; in experiment [2] it was -0.147; in experiment [3], -0.444; in experiment [5] it was 1.07; in [6], 0.534; in experiment [7], 1.19. Also, the composite z-score in experiment [8] was 1.45; in [9], 1.31; in experiment [10] it was 1.53; in experiment [11] it was 0.642; in experiment [13] it was 0.92; in experiment [14], -0.825. Further, the composite z-score in experiment [15] was -1.61; in [16] it was -0.124; in [17] it was -0.0804; in experiment [18], -0.323; in experiment [19] it was 1.62; in [20], 0.273. The z-score in [4] is 0.526 (inactive); in [12], -0.337.

For `[N-]=[N+]=NCc1ccccc1C[C@]1(C(=O)NCCN2CCOCC2)N=C(c2ccc(OCCCO)cc2)O[C@H]1c1ccccc1CN=[N+]=[N-]`, the composite z-score in experiment [1] is 1.5; in experiment [2], 0.304; in experiment [3], 0.71; in experiment [5], 1.48; in experiment [6], 1.32; in experiment [7], 0.357. Moreover, the composite z-score amounted to 0.535 in experiment [8]; 0.16 in experiment [9]; 0.928 in experiment [10]; 1.43 in experiment [11]; 0.278 in experiment [13]; 0.86 in [14]. The composite z-score in [15] was 0.368; in experiment [16], -0.124; in experiment [17], -0.146; in experiment [18], -0.158; in experiment [19], 1.59; in [20], 1.28. Moreover, the z-score in experiment [4] is -1.27 (inactive); in [12] it was -3.91.

For the compound `C=CCC(OC(C)=O)[C@@H]1[C@@H](N(Cc2ccc(-c3cccc(C(F)(F)F)c3)o2)C(=O)c2ccc(C)cc2)c2cc(OCCCO)ccc2N1C(=O)c1ccc2ccccc2n1` (stereo not given in full), the composite z-score is 0.273 in experiment [1]; -0.164 in experiment [2]; 0.253 in [3]; 0.453 in experiment [5]; -0.124 in [6]; -0.0487 in experiment [7]. Besides, the composite z-score is 0.483 in experiment [8]; 0.381 in experiment [9]; 1.4 in [10]; -0.172 in experiment [11]; 0.435 in experiment [13]; -0.619 in experiment [14]. Moreover, the composite z-score in [15] is -0.253; in [16], -0.0478; in [17] it was 0.278; in experiment [18], 0.276; in [19] it was -0.0885; in experiment [20], 1.31. In addition, the z-score is 0.168 (inactive) in experiment [4] and -0.462 in [12].

`O=C1OCC=C[C@H]2OC34C=CCN(c5ccc(Cl)cc5)C(=O)[C@H]3N(CCCO)C(=O)[C@@H]4[C@@H]12` (stereo not given in full): the composite z-score in experiment [1] is -0.0096; in experiment [2], -0.477; in [3], 0.673; in [5] it was -0.742; in experiment [6], -1.19; in experiment [7] it was -0.781. Moreover, the composite z-score in experiment [8] was -0.551; in experiment [9] it was -1.32; in experiment [10], 1.23; in experiment [11], -0.0068; in [13] it was -0.59; in experiment [14], -0.268. The composite z-score in [15] was 0.954; in [16], -0.15; in experiment [17], -0.0769; in [18], -0.345; in [19] it was -0.0862; in [20] it was -0.43. The z-score was -0.915 (inactive) in [4] and -0.483 in experiment [12].

For `COCCOC(=O)N1C(=O)[C@@]2(c3ccccc31)[C@H](c1ccc(O)cc1)N1[C@H](c3ccccc3)[C@H](c3ccccc3)OC(=O)[C@H]1[C@@H]2C(N)=O`, the composite z-score in [1] is 0.394; in experiment [2], -0.374; in [3], 0.679; in [5], -0.422; in [6], -1.11; in [7] it was -0.608. For the same compound, the composite z-score was -0.821 in experiment [8]; -1.17 in experiment [9]; -0.249 in experiment [10]; -1.11 in [11]; -0.827 in experiment [13]; -0.284 in [14]. In addition, the composite z-score in experiment [15] is -0.0872; in experiment [16], -0.0256; in [17], 0.0899; in [18], -0.346; in experiment [19] it was -0.571; in experiment [20], -0.448. The values for the z-score in experiment [4] and in [12] were 0.435 (inactive) and -0.823, respectively.

For the compound `O=C(CS)NCCCCCCNC(=O)[C@H]1C[C@H]2C(=O)N3CCC[C@H]3C(=O)N2[C@H]1c1ccc(O)cc1`, the composite z-score in [1] was 1.63; in experiment [2], 0.104; in [3], 0.0018; in [5], 0.732; in experiment [6], -0.477; in experiment [7], -0.154. Also, the composite z-score in experiment [8] was 0.972; in [9] it was 0.317; in experiment [10], 0.487; in experiment [11], -0.185; in experiment [13], -0.0156; in experiment [14], 0.511. Further, the composite z-score in [15] was 0.425; in experiment [16], -0.0236; in experiment [17], -0.0011; in [18], 0.202; in experiment [19], 1.68; in experiment [20] it was 0.927. Also, the z-score is 1.46 (inactive) in [4] and -0.32 in experiment [12].

On to `COC(=O)C(CC#Cc1ccc2c(c1)[C@]1(C(=O)N2)[C@H](C(=O)N2CCCCCCC2)[C@H]2C(=O)O[C@H](c3ccccc3)[C@H](c3ccccc3)N2[C@@H]1c1ccccc1OCCO)C(=O)OC`, for which the composite z-score was 2.14 in experiment [1]; 3.1 in [2]; 1.75 in experiment [3]; 1.47 in experiment [5]; 1.47 in [6]; 1.96 in experiment [7]. The composite z-score in experiment [8] amounted to 1.73; in experiment [9], 2.58; in experiment [10], 1.79; in [11], 1.6; in [13] it was 1.8; in [14] it was 3.11. For the same compound, the composite z-score amounted to 1.85 in experiment [15]; 1.59 in experiment [16]; 3.17 in experiment [17]; 3.79 in experiment [18]; 6.01 in experiment [19]; 4.45 in [20]. Besides, the z-score in experiment [4] is 0.13 (inactive); in experiment [12], -1.88.
